The campaign covered roughly 310,000 compounds. About 14,000 (4.5%) showed an effect of 50% or more. The effect is printed as a negative number. For the sample, strong results were picked, then their nearest neighbours and some compounds at random.
Each molecule was assayed against human ether-à-go-go-related gene (hERG) potassium channel (human, UniProt Q12809) (assay: primary screen, population patch clamp on CHO cells stably expressing hERG; higher = less effect of the substance).
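Note: peak tail current of the secondary pulse compared with the same well before compound.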

Sequence of human ether-à-go-go-related gene (hERG) potassium channel (Q12809 whole entry, looked up): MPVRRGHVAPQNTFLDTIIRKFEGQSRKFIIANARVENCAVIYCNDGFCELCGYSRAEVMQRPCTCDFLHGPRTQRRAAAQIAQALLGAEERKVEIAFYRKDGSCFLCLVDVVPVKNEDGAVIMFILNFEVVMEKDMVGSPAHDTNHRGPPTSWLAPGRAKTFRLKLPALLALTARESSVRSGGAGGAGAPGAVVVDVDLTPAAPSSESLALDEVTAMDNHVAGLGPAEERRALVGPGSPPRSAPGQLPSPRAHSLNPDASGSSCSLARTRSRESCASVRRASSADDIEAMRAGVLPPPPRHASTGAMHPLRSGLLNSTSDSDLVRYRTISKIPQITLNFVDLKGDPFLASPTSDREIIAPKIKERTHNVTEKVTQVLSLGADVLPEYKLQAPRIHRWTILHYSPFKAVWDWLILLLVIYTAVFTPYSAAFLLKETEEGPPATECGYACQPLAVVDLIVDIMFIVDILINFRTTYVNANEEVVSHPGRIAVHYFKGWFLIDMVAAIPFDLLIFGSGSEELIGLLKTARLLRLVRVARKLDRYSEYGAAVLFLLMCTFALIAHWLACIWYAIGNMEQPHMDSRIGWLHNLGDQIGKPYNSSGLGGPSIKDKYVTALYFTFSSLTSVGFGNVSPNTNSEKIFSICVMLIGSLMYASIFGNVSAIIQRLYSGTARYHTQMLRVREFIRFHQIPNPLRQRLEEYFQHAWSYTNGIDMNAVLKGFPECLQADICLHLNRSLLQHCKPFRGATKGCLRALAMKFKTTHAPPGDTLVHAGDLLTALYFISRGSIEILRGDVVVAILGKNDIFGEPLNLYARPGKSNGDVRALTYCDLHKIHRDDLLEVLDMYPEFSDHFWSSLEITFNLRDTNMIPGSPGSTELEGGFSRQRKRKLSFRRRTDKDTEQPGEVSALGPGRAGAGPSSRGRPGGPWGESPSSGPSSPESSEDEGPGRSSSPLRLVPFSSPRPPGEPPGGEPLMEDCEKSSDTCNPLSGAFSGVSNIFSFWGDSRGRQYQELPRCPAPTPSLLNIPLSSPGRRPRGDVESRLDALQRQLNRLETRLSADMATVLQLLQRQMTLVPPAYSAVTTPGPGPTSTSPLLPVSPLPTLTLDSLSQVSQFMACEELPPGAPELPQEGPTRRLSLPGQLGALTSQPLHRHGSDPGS

| Compound | hERG current change (%, negative = inhibition) at 10uM [%] |
| --- | --- |
| Br.N=c1n(CCN2CCCCC2)c2ccccc2n1CC(=O)c1cccc([N+](=O)[O-])c1 | -69 |
| CCCN(CCC)CCNC(=O)C1CCN(Cc2nc(-c3ccc(Cl)cc3)oc2C)CC1 | -60.6 |
| O=C(Nc1ccc2ccccc2c1)N1CCN(c2ncccc2C(F)(F)F)CC1 | -7.58 |
| CCN1CCN(CCC(=O)Nc2ccc(Br)cc2)CC1.Cl | -24.4 |
| O=C(CN1CCN(c2ccccc2)CC1)NCc1ccc(F)cc1 | -11 |
| COc1ccc(Cl)cc1NC(=O)CN(C)C(=O)CCC(=O)c1cc(C)sc1C | -29.5 |
| CC(Cc1cccs1)NC(=O)Nc1ccc(F)cc1 (stereo not drawn) | 18.2 |
| Cc1cc(S(=O)(=O)Nc2ccc(C(=O)NCC(c3ccco3)N3CCCC3)cc2)ccc1F (stereo not drawn) | -50.6 |
| CCC(CC)NC(=O)C1CCN(S(=O)(=O)c2cccs2)CC1 | 1.92 |
| Cc1cccc2c1-c1sc(C(=O)NCCCN3CCC(C)CC3)cc1CO2 | -77.6 |
| CC1CCN(CC(O)COc2cccc(F)c2)CC1 (stereo not drawn) | -24.8 |
| c1ccc(NC2=Nc3cccc4cccc2c34)cc1 | 1.71 |
| CCOC(=O)Nc1cccc(Nc2ccccc2)c1 | -74.8 |
| O=C1CSC(c2cccs2)N1c1ccccc1 (stereo not drawn) | 15 |
| Cc1cc(C)c2cc(C(=O)N3CCC(C(=O)c4ccc(F)cc4)CC3)[nH]c2c1 | 2.63 |
| CNCCc1c[nH]c2ccc(O)cc12.O=C(O)C(=O)O | 17.7 |
| CCCCCSc1cc(OC)c(CCN(C)C)cc1OC.O=C(O)/C=C\C(=O)O | -57.9 |
| COc1cccc2c(=O)c(C(=O)O)c[nH]c12 | -0.514 |
| CCc1ccc(NC(=O)c2cnn(-c3ccccc3)c2C2CCNCC2)cc1.Cl | -60 |
| O=C(CN1C(=O)NC2(CCCCCC2)C1=O)Nc1ccc(S(=O)(=O)N2CCOCC2)cc1 | 9.75 |
| Cn1c(Cc2ccccc2)nnc1SCC(=O)N1CCN(c2ccccc2)CC1 | -14.5 |
| CC1CCN(C(=O)C2CCCCN2S(=O)(=O)c2cccc([N+](=O)[O-])c2)CC1 (stereo not drawn) | 1.35 |
| COc1ccc(NC(=O)CN2CCN(S(=O)(=O)c3ccc(F)cc3)CC2)cc1Cl | -1.67 |

| Compound | hERG current change (%, negative = inhibition) at 10uM [%] |
| --- | --- |
| Cc1cc(NC(=S)NC(=O)c2ccco2)c2ccccc2n1 | -1.51 |
| O=C(COC(=O)c1cc(=O)c2ccccc2o1)NCC1CCCCC1 | 6.26 |
| Cc1ccc(-c2cc(C(=O)N3CCN(c4ncccn4)CC3)c3ccccc3n2)cc1 | -40.9 |
| CCS(=O)(=O)N1CCN=C1SCc1cccc(F)c1 | 14.7 |
| Cc1ccccc1CC(=O)NCC1CCCCC1 | 1.34 |
| Cc1ccc(-c2nnc(N3CCCCC3)c3ccccc23)cc1S(=O)(=O)NCC1CCCO1 (stereo not drawn) | -16 |
| CC1CCN(c2ccccc2NC(=O)c2ccc(C#N)cc2F)CC1 | 5.07 |
| CC(=O)Nc1ccc(N2CCN(Cc3ccccc3)CC2)cc1 | -14.6 |
| O=C(NCc1cccnc1)C(=O)Nc1nc2ccccc2s1 | 3.9 |
| CCOC(=O)c1ccc(N(CC(=O)NCC2CCCO2)C(=O)CCC(=O)Nc2cc(C)on2)cc1 (stereo not drawn) | 9.99 |
| O=C(CCC(=O)OCC(=O)c1ccccc1)Nc1cccc(Cl)c1 | 21.5 |
| CC(=O)Nc1ccc(S(=O)(=O)N(Cc2cccnc2)Cc2cc3ccccc3[nH]c2=O)cc1 | 11.4 |
| O=C(CSc1nnc(-c2cccnc2)o1)NNC(=O)c1ccc(Br)cc1 | 2.19 |
| N#CC1(NC(=O)CSc2nc3ccc([N+](=O)[O-])cc3s2)CCCCC1 | -69.5 |
| C#Cc1cccc(C(=O)N2CCCC(C(=O)c3ccc(OC)cc3C)C2)c1 (stereo not drawn) | -6.8 |
| Cc1sc2nc(C(C)C)nc(SCC(=O)N3CCN(C(=O)c4ccco4)CC3)c2c1C | -72.3 |
| O=C(O)C1=C[C@@H](c2ccc(Br)cc2)C[C@@H](OCc2ccc(CO)cc2)O1 | 18.2 |
| CCC1Sc2ccc(S(=O)(=O)CCC(=O)NC3CCCCCC3)cc2NC1=O (stereo not drawn) | 16.1 |
| CCC(CC)c1nnc(NC(=O)c2cccnc2SC)s1 | 15.4 |
| CC1CN(C(=O)CCC(=O)NCc2ccc(Cl)cc2)c2ccccc2O1 (stereo not drawn) | -53.6 |
| CCc1cc2cc(C(=O)Nc3ccc(F)cc3)sc2s1 | 3.32 |
| CSc1ccccc1NC(=O)CN(C1CCCCC1)S(C)(=O)=O | -1.49 |
